Our source for the growth inhibition values is PubChem BioAssay (NCI).

Values joined by “and” are separate entries in the source; they are usually repeats but may differ in a detail not shown here. Equal entries are not always repeated. The panel holds about 79,000 compounds, 15% with a hit somewhere; the sample as a whole holds those more often. Active and inactive are the calls of the source. Rule as the data show it: active = growth inhibition above about 70%; inactive = the rest.

The nature of this experiment: NCI Yeast Anticancer Drug Screen. Data for the rad50 strain (AID 155).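 Also: 0% = growth of vehicle-only cultures of the same strain.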 To be noted: S. cerevisiae rad50 strain growth inhibition; at 50.0 µM; active compounds read high. The essentials: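 Readout: growth inhibition relative to vehicle-treated cultures. Compound exposure was carried out in a genetically defined yeast strain deficient in DNA damage repair.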
On to `CC12CCC3C(CCC4(C)CC(OC(=O)Cc5ccc(N(CCCl)CCCl)cc5)CCC34C)C1CCC2=O` (stereo not given), for which the growth inhibition was -10.4% (inactive). For `CC(=O)OC1CCC2(C)C3CCC4(C)C(Oc5ccccc5)CCC4C3CC(Br)C2(O)C1` (stereo not given) the value was -48% (inactive). `O=C(O)c1ccccc1O.[Cu]`: the growth inhibition was -31.2% (inactive). For `[C-]#[O+].[C-]#[O+].[C-]#[O+].[C-]#[O+].[C-]#[O+].[C-]#[O+].[C-]#[O+].[C-]#[O+].[C-]#[O+].[C-]#[O+].[Mn].[Mn]` the value was -21.1% (inactive); for `CCN(CC)C(=O)N1CN(c2ccccc2)C2(CCN(CCCC3(c4ccc(F)cc4)OCCO3)CC2)C1=O`, 24.7% (inactive); for `O=[P+](O)c1ccccc1`, -5% (inactive) and -7.35% (inactive). In the case of `CCCC1CC=CCC12C(=O)NC(=O)NC2=O` (stereo not given) it was -4.7% (inactive). Take `OC1=C2CCCCCC2=[N+]2CCCCC2C1` (stereo not given): the growth inhibition is 19.1% (inactive). Take `O=C1NCCCCC1Cl` (stereo not given): the growth inhibition is -12.4% (inactive). As to `O=NN1CCOCC1`, the growth inhibition is -36.5% (inactive).

As to `[Se]c1nc(N2CCOCC2)ncc1-c1ccccc1`, the growth inhibition was -18% (inactive).

Turning to `COc1ccc(/C=C/c2cc(OC)c3c(c2)OCO3)cc1O`, the growth inhibition was 4.4% (inactive). In the case of `ClCCN(CCCl)c1ccc(CCN2CCOCC2)cc1`, the growth inhibition is 46.2% (inactive). With `COC(=O)C[CH2][Sn]([CH2]CC(=O)OC)([c]1ccccc1)[c]1ccccc1`, the growth inhibition was 7.95% (inactive). `[C-]#[O+].[C-]#[O+].[C-]#[O+].[C-]#[O+].[W].c1ccc([PH+](CC[PH+](c2ccccc2)c2ccccc2)c2ccccc2)cc1`: the growth inhibition was -2.9% (inactive).

As for `CC(N)CN.CC(N)CN.[Cl-].[O]=[Os+2]=[O]` (stereo not given), the growth inhibition was -31% (inactive). With `O=C(Nc1ccccc1Cl)Oc1c(Cl)cc(S(=O)(=O)F)cc1Cl`, the growth inhibition was 20.4% (inactive). Regarding `CC(=O)Nc1nc(CCl)cs1`, the growth inhibition was 11.8% (inactive). Regarding `O/N=C1\CN2CCC1CC2`, the growth inhibition was 15.9% (inactive). Take `Cc1c(OCC(=O)N/N=C/c2ccc(N(CCCl)CCCl)cc2)ccc2c(=O)c3ccccc3oc12`: the growth inhibition is -1.95% (inactive). With `COc1ccccc1N=Nc1cccc[c]1[Hg][Cl]`, the growth inhibition was 98.2% (active).

As for `CC1CC(C)(O)CC(C(O)CC2CC(=O)NC(=O)C2)C1=O` (stereo not given), the growth inhibition is 55.9% (inactive).

`Cc1nccc2c1[nH]c1ccc(Br)cc12`: the growth inhibition was 13.7% (inactive).

In the case of `CC(=O)C1(c2ccccc2)CCNCC1`, the growth inhibition was -1% (inactive). In the case of `CC(C)(C)OC(=O)NCC(=O)NC(CSC(c1ccccc1)c1ccccc1)C(=O)NCC(=O)O` (stereo not given) it was 8.45% (inactive); in that of `CSCC(NP1(=O)SC(NN=C(C)C)=NC1(C)C)C(=O)O` (stereo not given), 4.85% (inactive); in that of `CCCCCCCC(=O)O.[Pb]`, 3.55% (inactive).

With `O=[N+]([O-])c1ccc(/C=C/c2ccc(Cl)c(S(=O)(=O)F)c2)c(Cl)c1`, the growth inhibition is 15.6% (inactive). `CC(C)c1cc2c(cc1O)C1(C)CCCC(C)(C)C1CC2=O` (stereo not given): the growth inhibition is 27.4% (inactive).

For the compound `CCCCCCCCCCBr`, the growth inhibition is 30.4% (inactive). In the case of `CC12OC1(C)C1C(=O)OCC1C2=O` (stereo not given) it was 3.4% (inactive). In the case of `NC(=O)c1ccc([As](=O)(O)O)cc1[N+](=O)[O-]` it was -2% (inactive). In the case of `C=Cc1cc(OC)c2c(c1)c(=O)oc1c2cc(OC)c2c(O)ccc(C3OC(C(C)O)C(O)C3O)c21` (stereo not given) it was 88% (active); in that of `CN1C(=O)N(C)P1(Cl)(Cl)Cl`, 18.6% (inactive). As to `Cc1cc(NC2=NCCO2)c2c(c1C)CCCC2`, the growth inhibition was -10.1% (inactive). Regarding `CCCCCCCCCCCOP(=O)(OCC)OCC`, the growth inhibition is 99.5% (active). In the case of `CC1C(c2ccccc2)OCCN1C` (stereo not given) it was -26.4% (inactive); in that of `O=[As](O)(O)c1ccc(F)cc1`, 3.45% (inactive); in that of `Cc1cc(N(CCCl)CCCl)ccc1CN1CCCN(Cc2ccc(N(CCCl)CCCl)cc2C)C1c1ccccc1O`, 0.25% (inactive). With `CN(C)P(=O)(N(C)C)N(C)CO`, the growth inhibition is 6.35% (inactive).
